Results from PubChem BioAssay (Tox21).
Several values for one entry are separate records, joined by “and”; a condition that tells them apart may be missing. Equal values may be shown once. Records with an inconclusive call do not appear. A call without a number means that no potency is given here. The source holds several records for some structures; these can differ, active in one and inactive in another. Activity calls are given as the source filed them. Calls come from the whole dose curve.

The compounds below were run against Acetylcholinesterase (Homo sapiens) (UniProt P22303) (assay: Acetylcholinesterase (AChE) small molecule antagonists: colormetric cell-based qHTS assay (AID 1347395; note: nearly all actives have a fitted effect of over 30% in size)). Details: SH-SY5Y cells AChE activity, colorimetric (Ellman); series mostly up to 115 µM.
Sequence of Acetylcholinesterase (Homo sapiens) (P22303 whole entry, looked up): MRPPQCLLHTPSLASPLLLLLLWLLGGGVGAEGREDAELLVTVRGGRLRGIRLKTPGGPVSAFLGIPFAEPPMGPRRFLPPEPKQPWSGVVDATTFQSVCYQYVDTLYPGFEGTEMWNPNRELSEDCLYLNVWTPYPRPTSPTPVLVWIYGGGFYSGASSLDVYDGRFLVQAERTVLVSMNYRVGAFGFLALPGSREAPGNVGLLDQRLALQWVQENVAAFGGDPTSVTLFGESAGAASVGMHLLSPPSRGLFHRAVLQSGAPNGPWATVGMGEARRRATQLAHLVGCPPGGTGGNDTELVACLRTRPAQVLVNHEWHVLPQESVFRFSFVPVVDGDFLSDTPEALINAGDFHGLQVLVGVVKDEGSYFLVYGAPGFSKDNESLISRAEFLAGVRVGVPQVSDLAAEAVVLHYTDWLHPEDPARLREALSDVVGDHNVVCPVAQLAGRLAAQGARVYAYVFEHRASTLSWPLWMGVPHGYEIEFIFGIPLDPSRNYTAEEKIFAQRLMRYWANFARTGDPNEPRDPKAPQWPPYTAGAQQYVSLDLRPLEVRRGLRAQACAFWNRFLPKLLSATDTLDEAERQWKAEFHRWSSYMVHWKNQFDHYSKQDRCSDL
In short: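 SH-SY5Y cells; cpd 30 min 37 C; + DTNB/acetylthiocholine, 90 min 37 C; colorimetric thiocholine read; qHTS.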
Potency is the fitted concentration of half-maximal effect.

SMILES	Potency
O=C1c2ccccc2C(=O)C1c1ccc2cc(S(=O)(=O)O)cc(S(=O)(=O)O)c2n1	inactive
Cn1sccc1=O	inactive and 71 µM (active)
COS(C)(=O)=O	inactive
O=C(O)c1c(Cl)ccc(Cl)c1Cl	inactive
COc1ccc(N)c([N+](=O)[O-])c1	inactive
CC(C)(CO)CO	inactive
CCCCCCCCCOCC1CO1 (stereo unspecified)	inactive
CCCCOCCOCCOCCO	inactive
CC(C)(C)C(O)/C=C/c1ccc2c(c1)OCO2 (stereo unspecified)	inactive
CCOCCO	inactive
O=C1c2ccccc2C(=O)C1c1ccccc1	inactive
O=c1c(O)c(O)c1=O	inactive
CN1CCN(C(c2ccccc2)c2ccccc2)CC1	inactive
Cc1cc(O)c2c(c1)C(=O)c1cc(O)cc(O)c1C2=O	inactive
C=CC(C)(C)CC(=O)OC	inactive
Cn1c(=O)c2[nH]cnc2n(C)c1=O	inactive
CCCCCC/C=C/CCCCCCCC(=O)O	inactive
CCc1cc2cc(OC)c(OC)cc2c(Cc2ccccc2)n1	inactive
OC1C(O)C(O)C(O)C(O)C1O (stereo unspecified)	inactive
CCCCCCCCCCO[C@@H]1O[C@H](CO)[C@@H](O)[C@H](O)[C@H]1O	inactive
COC(C)(OC)OC	inactive
Cc1ccc(N=Nc2c(O)ccc3ccccc23)c(C)c1	inactive
CCCCCCC(C)(C)C(=O)O	inactive
Oc1ccc2ccccc2c1N=Nc1ccccc1	inactive
CCSC(=O)N(CC)CC	inactive
CC(=O)OCC(=O)[C@@]1(O)CCC2C3CCC4=CC(=O)CC[C@]4(C)C3[C@@H](O)C[C@@]21C (stereo partly specified)	inactive
